13 compounds from PubChem BioAssay can be followed below.

A short description of test [1]: inhibitors of TNFa-induced NFkB p65 translocation, primary screen, imaging, HUVEC, MLSMR starter and 10KST1 sets (AID 438;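 active = inhibition above 20% together with a positive visual image hit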;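 note: compound added about 3h40 before a 20 min TNFalpha stimulation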;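 for inhibition: signal is the nuclear over cytoplasmic p65 intensity ratio per well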). To be noted: HUVEC TNFa-induced p65 nuclear translocation; cell count: measured here: nuclei count (cytotoxicity indicator), at 2.08 µM; inhibition: at 2 µM, stronger effect = higher value, 0% TNFa-plus-vehicle, 100% no-TNFa wells.
Test [2] is described as follows: inhibitors of mutant huntingtin aggregation, primary screen, imaging, exon1htt(103Q)mCFP cells, high-content imaging (AID 483;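 active = visual image review flags a hit and inhibition of aggregation exceeds 20%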;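 note: compound exposure lasted 3 days before fixation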;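 for nuclei count: percent of the per-plate median nuclei count of sample wells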). To be noted: exon1htt(103Q)mCFP cell line, aggregate imaging, at 2 µM; inhibition of aggregation: stronger effect = higher value; nuclei count: measured here: cell count, toxicity.
The nature of test [3]: inhibitors of E-selectin induction by TNFa, primary screen, imaging, HUVEC, immunofluorescence, MLSMR starter and 10KST1 sets (AID 487;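 active = visually confirmed hit in the image check and inhibition above 20%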;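 for inhibition: signal is fraction of cell area covered by stained E-selectin grains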;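 for nuclei count: 100% = median nuclei count of all wells on the same plate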). To be noted: HUVEC TNFalpha-induced E-selectin immunofluorescence imaging, at 2 µM; inhibition: stronger effect = higher value; nuclei count: measured here: cell number, toxicity.
Test [4] concerns the target Voltage-gated potassium channel subunit beta-2 (Rattus norvegicus) (UniProt P62483). Description: KvBeta enzyme negative modulators, primary screen, biochemical, NADPH fluorescence (AID 622;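 active = fluorescence slope higher than the sample average by over 3 SD, cut at about -0.22 in these data, passing the limit was not always enough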;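 note: slope of raw intensity against log time taken from 70 to 1610 s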). To be noted: recombinant KvBeta, 4-cyanobenzaldehyde reduction, at 10 µM, stronger effect = higher value.
The target is the same in test [5]. The test is described as follows: KvBeta positive modulators, primary screen, biochemical, NADPH fluorescence (AID 623;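 active = NADPH fluorescence slope more negative than the mean of all samples by about 3 SD, 99.7% confidence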;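 note: fluorescence intensity change per second fitted from 20 to 320 s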). To be noted: Recombinant KvBeta, NADPH fluorescence decrease slope, 10 min; at 10 µM; stronger effect = lower value.
Test [6] has as its target Alpha-2C adrenergic receptor (Homo sapiens) (UniProt P18825). Description: modulators of alpha2C/GIRK thallium flux, primary screen, cell-based, HEK293 alpha2C/GIRK1/2 (AID 624;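 active = fluorescence slope after compound addition differing from the mean of all screened samples at 99.7% confidence, in either direction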;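 note: slope of fluorescence ratio to pre-addition baseline per second over 15 to 24 s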). To be noted: thallium flux BTC fluorescence, at 10 µM, actives lie on both sides.
Test [7] is described as follows: inhibitors of Sendai virus-induced IRF3 signaling, primary screen, TLR/RLR signaling modifier project, cell-based, Sendai virus stimulus, luciferase, 10K MLSCN set (AID 602276).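 Note: firefly luciferase from ISG56 promoter only with Renilla not read in this screen; 0% = Sendai virus plus DMSO and 100% = medium plus DMSO without virus.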 To be noted: HEK293 RL24 IRF3 luciferase reporter, at 10 µM, stronger effect = higher value.
Test [8] in a line: inhibitors of poly I:C-induced TLR3 signaling, primary screen, cell-based, poly I:C stimulus, luciferase, 10K MLSCN set (AID 602277;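 active = inhibition of the reporter signal at or above 50%; inactive = inhibition below 50%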). To be noted: HEK293-TLR3 RL24 IRF3 luciferase reporter, at 10 µM, stronger effect = higher value.

Structures are written as SMILES. Activity calls are given as the source filed them.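 Rule for the calls, unless noted: active = inhibition at or above 50% at 10 µM; inactive = inhibition below 50%.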

Voltage-gated potassium channel subunit beta-2 (Rattus norvegicus), sequence (P62483 whole entry, looked up): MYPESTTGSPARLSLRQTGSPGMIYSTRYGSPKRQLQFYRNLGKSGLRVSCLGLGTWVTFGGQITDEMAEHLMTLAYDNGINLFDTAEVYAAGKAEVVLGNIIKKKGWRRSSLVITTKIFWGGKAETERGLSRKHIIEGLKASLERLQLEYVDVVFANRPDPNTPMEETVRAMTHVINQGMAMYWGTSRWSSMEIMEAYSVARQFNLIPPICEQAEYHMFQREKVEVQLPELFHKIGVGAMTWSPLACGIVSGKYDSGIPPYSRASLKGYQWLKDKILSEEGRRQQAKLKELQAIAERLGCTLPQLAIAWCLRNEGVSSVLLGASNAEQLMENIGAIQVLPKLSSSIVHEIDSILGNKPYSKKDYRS
Alpha-2C adrenergic receptor (Homo sapiens), sequence (P18825 whole entry, looked up): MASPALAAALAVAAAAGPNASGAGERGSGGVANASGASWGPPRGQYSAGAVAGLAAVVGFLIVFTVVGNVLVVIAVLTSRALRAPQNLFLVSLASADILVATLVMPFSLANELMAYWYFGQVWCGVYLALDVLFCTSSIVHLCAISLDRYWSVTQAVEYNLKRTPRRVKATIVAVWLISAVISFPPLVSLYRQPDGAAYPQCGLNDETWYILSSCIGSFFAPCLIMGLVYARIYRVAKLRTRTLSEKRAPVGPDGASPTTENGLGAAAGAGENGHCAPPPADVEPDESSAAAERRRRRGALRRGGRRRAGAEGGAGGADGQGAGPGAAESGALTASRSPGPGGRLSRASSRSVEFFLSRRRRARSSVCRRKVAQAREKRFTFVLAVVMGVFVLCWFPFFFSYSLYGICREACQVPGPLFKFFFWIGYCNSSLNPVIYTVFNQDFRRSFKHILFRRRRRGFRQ

With `CN1C(=O)CC(N2CCC(C(N)=O)(N3CCCCC3)CC2)C1=O` (stereo not drawn), in test [1], the cell count turned out to be 540. The inhibition in test [1] was 5.4% (inactive); in test [3] it was 10.3% (inactive); in test [7], 15% (inactive); in test [8], 16.9% (inactive). Besides, the inhibition of aggregation in test [2] is -7.1% (inactive). The results for the nuclei count in test [2] and in test [3] were 111% and 117%, respectively. Further, the fluorescence slope in test [4] is -0.593 (inactive). Moreover, in test [5], the NADPH fluorescence slope was -4.9e-05 (inactive). In test [6], the slope is 0.00424 (inactive).

Turning to `COc1cccc(-c2nc(CS(=O)(=O)CC(=O)Nc3cc(C)ccc3C)c(C)o2)c1`, in test [1], the cell count came to 718. The inhibition in test [1] was -4.6% (inactive); in test [3], -21.2% (inactive); in test [7], 5.73% (inactive); in test [8], 27.7% (inactive). In addition, the inhibition of aggregation in test [2] is -2.5% (inactive). For the same compound, the nuclei count in test [2] stood at 59.5%; in test [3], 104%. Moreover, the fluorescence slope in test [4] was -0.517 (inactive). Also, the NADPH fluorescence slope in test [5] was -4.8e-05 (inactive). In addition, the slope in test [6] was 0.00688 (inactive).

Consider `CC(=O)c1ccc(OCC(O)CN2CCN(CCO)CC2)cc1` (stereo not drawn), for which the cell count in test [1] amounted to 605. The inhibition is -6.1% (inactive) in test [1], -19.7% (inactive) in test [3], 13.3% (inactive) in test [7] and 40.3% (inactive) in test [8]. In addition, the inhibition of aggregation in test [2] was -14.2% (inactive). Moreover, the nuclei count in test [2] was 104%; in test [3], 113%. The fluorescence slope in test [4] is -0.549 (inactive). Further, the NADPH fluorescence slope in test [5] was -2.9e-05 (inactive). In test [6], the slope is 0.00738 (inactive).

Turning to `CC(C)OC(=O)CSc1nnc(-c2ccc(C(C)(C)C)cc2)n1N`, the cell count in test [1] was determined as 396. For the same compound, the inhibition in test [1] is -2.3% (inactive); in test [3], -158% (inactive); in test [7], 1.32% (inactive); in test [8] it was 14% (inactive). Further, in test [2], the inhibition of aggregation is 4.2% (inactive). The nuclei count turned out to be 80.6% in test [2] and 210% in test [3]. Besides, the fluorescence slope in test [4] was -0.469 (inactive). Moreover, in test [5], the NADPH fluorescence slope was -3.9e-05 (inactive). Besides, the slope in test [6] was 0.00343 (inactive).

Regarding `COCCNC(=O)C(c1ccc(C)o1)N(Cc1ccc(F)cc1)C(=O)Cn1nnc2ccccc21` (stereo not drawn), the cell count in test [1] came to 591. The inhibition in test [1] is -8.1% (inactive); in test [3] it was 12.3% (inactive); in test [7], 9.7% (inactive); in test [8], 24.6% (inactive). The inhibition of aggregation in test [2] was -12.2% (inactive). In addition, the nuclei count in test [2] was 121%; in test [3], 108%. The fluorescence slope in test [4] is -0.381 (inactive). Moreover, in test [5], the NADPH fluorescence slope was -7.3e-05 (inactive). In addition, the slope in test [6] was 0.00726 (inactive).

With `CCOC(=O)c1ccc(NS(=O)(=O)c2ccc3c(c2)oc(=O)n3C)cc1`, the cell count in test [1] was found to be 467. In addition, the inhibition in test [1] was 1.3% (inactive); in test [3], 10.3% (inactive); in test [7], -7.08% (inactive); in test [8] it was 14% (inactive). Also, the inhibition of aggregation in test [2] was 25.3% (inactive). In addition, the figures for the nuclei count in test [2] and in test [3] were 72.9% and 107%, respectively. In test [4], the fluorescence slope is -0.602 (inactive). The NADPH fluorescence slope in test [5] was -1.1e-05 (inactive). For the same compound, the slope in test [6] is 0.00688 (inactive).

`O=S(=O)(c1ccc(Br)s1)N1CCN(c2ccccc2)CC1`: the cell count in test [1] was 660. Moreover, the inhibition is 6.3% (inactive) in test [1], 14.4% (inactive) in test [3], 10.7% (inactive) in test [7] and 13.7% (inactive) in test [8]. Besides, the inhibition of aggregation in test [2] is 0.1% (inactive). Besides, the nuclei count in test [2] came out at 90.2%; in test [3] it was 102%. In addition, in test [4], the fluorescence slope is -0.289 (inactive). Besides, the NADPH fluorescence slope in test [5] is -3e-05 (inactive). Also, in test [6], the slope is 0.00522 (inactive).

For `CCOc1ccc(CN2C(=O)c3ccccc3C2C(=O)NCc2cccnc2)cc1` (stereo not drawn), the cell count in test [1] came to 500. In addition, the inhibition is -1.1% (inactive) in test [1], -52.5% (inactive) in test [3], 8.35% (inactive) in test [7] and 16.9% (inactive) in test [8]. The inhibition of aggregation in test [2] was -9.9% (inactive). Further, the nuclei count in test [2] was found to be 110%; in test [3], 94.3%. Also, in test [4], the fluorescence slope is -0.599 (inactive). For the same compound, the NADPH fluorescence slope in test [5] was -1.6e-05 (inactive). Also, the slope in test [6] was 0.00638 (inactive).

For `COc1cccc(C2CC(c3c(Cl)cccc3Cl)n3nc(N)nc3N2)c1` (stereo not drawn), in test [1], the cell count came to 568. Also, the inhibition in test [1] was 13.8% (inactive); in test [3], 25.6% (inactive); in test [7], 22.2% (inactive); in test [8], 23.9% (inactive). In addition, the inhibition of aggregation in test [2] is -23.3% (inactive). Also, the nuclei count turned out to be 75.1% in test [2] and 92.1% in test [3]. Further, in test [4], the fluorescence slope was -0.504 (inactive). Besides, in test [5], the NADPH fluorescence slope was -1.9e-05 (inactive). Further, the slope in test [6] was 0.00695 (inactive).

Consider `CCOc1ccccc1NC(=O)CSc1nnc2c(CC)c(C)nc(N)n12`, for which the cell count in test [1] is 340. In addition, the inhibition in test [1] is -6.8% (inactive); in test [3] it was 9.7% (inactive); in test [7], -6.38% (inactive); in test [8] it was 98.4% (active). The inhibition of aggregation in test [2] was 1.5% (inactive). Moreover, the nuclei count in test [2] amounted to 99.1%; in test [3] it was 92.7%. Besides, the fluorescence slope in test [4] was -0.305 (inactive). In addition, the NADPH fluorescence slope in test [5] is -4e-05 (inactive). For the same compound, the slope in test [6] is 0.00576 (inactive).

In the case of `CCN(CC(=O)Nc1ccc(S(N)(=O)=O)cc1)S(=O)(=O)c1cc(C)ccc1OC`, the cell count in test [1] stood at 432. Also, the inhibition is -0.3% (inactive) in test [1], -51.7% (inactive) in test [3], -18.9% (inactive) in test [7] and 19.6% (inactive) in test [8]. Also, in test [2], the inhibition of aggregation was -6.5% (inactive). Besides, the figures for the nuclei count in test [2] and in test [3] were 118% and 132%, respectively. Also, in test [4], the fluorescence slope is -0.425 (inactive). In addition, the NADPH fluorescence slope in test [5] was -4.7e-05 (inactive). In addition, the slope in test [6] was 0.0034 (inactive).

Regarding `CCOC(=O)C1CCCN(Cc2nc(N)nc(Nc3ccc(C)cc3)n2)C1` (stereo not drawn), the cell count in test [1] worked out at 580. Moreover, the inhibition in test [1] was 1% (inactive); in test [3], -41.3% (inactive); in test [7] it was 22.6% (inactive); in test [8], 17.2% (inactive). The inhibition of aggregation in test [2] is -0.6% (inactive). Further, the nuclei count in test [2] amounted to 90.1%; in test [3], 130%. In test [4], the fluorescence slope was -0.438 (inactive). Moreover, the NADPH fluorescence slope in test [5] is -0.000102 (inactive). The slope in test [6] was 0.00446 (inactive).

In the case of `O=C(COC(=O)C1CCN(S(=O)(=O)c2cccs2)CC1)c1cc2ccccc2o1`, the cell count in test [1] is 536. In addition, the inhibition in test [1] is -8.3% (inactive); in test [3], -97.6% (inactive); in test [7] it was 12.4% (inactive); in test [8], 31.7% (inactive). The inhibition of aggregation in test [2] was -0.1% (inactive). In addition, the nuclei count stood at 98.7% in test [2] and 112% in test [3]. In addition, the fluorescence slope in test [4] was -0.501 (inactive). Further, the NADPH fluorescence slope in test [5] was -1.4e-05 (inactive). Also, the slope in test [6] is 0.00534 (inactive).
